Only some compounds are listed: those with a hit (about 19% of all), similar ones and a draw of the others.
Giardia killer – kills Giardia lamblia | Giardia lamblia trophozoite viability | activity change, % at 7.66 µM, hits read low | 340,000 compounds, 0.15% hits | AID 540267; in the data active = activity change below about -80%; inconclusive = between about -30% and that limit;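 also: parasites exposed to compound for two days anaerobically before the ATP read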
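Killing of trophozoites was scored by loss of ATP luminescence after a 48 hrs anaerobic exposure to compounds at 37 deg C, using 100 cells per well.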
TDP1 inh – inhibitors of human tyrosyl-DNA phosphodiesterase TDP1; Q9NUW8; recombinant TDP1, AlphaScreen DNA substrate cleavage; Potency, µM (doses to about 130 µM), without a hit: at the top dose activity change, negative = inhibition, most hits filed as inhibitors; 350,000 compounds, 0.28% hits; AID 485290; also: potency is read from the fitted curve at half-maximal effect; nearly all actives have a fitted effect of over 40% in size
Target sequence (Q9NUW8 whole entry, looked up): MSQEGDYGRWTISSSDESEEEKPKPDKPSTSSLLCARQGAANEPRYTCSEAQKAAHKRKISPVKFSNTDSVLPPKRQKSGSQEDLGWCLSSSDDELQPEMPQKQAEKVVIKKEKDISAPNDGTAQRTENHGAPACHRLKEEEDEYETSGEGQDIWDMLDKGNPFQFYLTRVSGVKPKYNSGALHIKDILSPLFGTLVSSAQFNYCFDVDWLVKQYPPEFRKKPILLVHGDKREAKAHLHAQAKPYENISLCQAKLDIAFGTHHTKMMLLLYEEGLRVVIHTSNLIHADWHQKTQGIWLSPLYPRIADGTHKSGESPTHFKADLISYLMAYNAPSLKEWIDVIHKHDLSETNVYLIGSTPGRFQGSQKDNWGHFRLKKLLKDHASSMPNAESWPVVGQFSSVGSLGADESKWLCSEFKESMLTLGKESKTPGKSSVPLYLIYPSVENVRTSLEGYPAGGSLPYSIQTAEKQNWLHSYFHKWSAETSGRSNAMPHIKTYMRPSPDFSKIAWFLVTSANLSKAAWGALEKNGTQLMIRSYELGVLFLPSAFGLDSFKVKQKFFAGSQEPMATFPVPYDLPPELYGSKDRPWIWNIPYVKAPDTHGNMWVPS
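Enzyme-compound mixtures sat 15 min at room temperature, followed by a 5 min reaction with 15 nM final substrate and 10 min with AlphaScreen beads. Recombinant human Tdp1 was used at 1 nM final.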
DT40 TDP1 no CPT – qHTS for Inhibitors of human tyrosyl-DNA phosphodiesterase 1 (TDP1): qHTS in cells in absence of CPT; AID 686978, 2013; 420,000 compounds, 15% hits; DT40 Tdp1-/- hTDP1 cells, no CPT, ATP luminescence, 48 h; Potency, µM (top dose mostly 46.2 µM), for inactives: at the highest dose activity change, negative = growth inhibition, actives largely listed as inhibitors; also: potency is read from the fitted curve at half-maximal effect; nearly all actives have a fitted effect of over 55% in size
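Seeded 400 DT40-hTDP1 cells/well (vehicle DMSO, no 20 nM CPT); pinned compounds; ≥48 hr at 37 °C; CellTiter-Glo luminescence as viability measure.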
ELG1 DNA repair – inhibitors of ELG1-dependent DNA repair in HEK293T cells. HEK293T ELG1-luciferase reporter, luminescence, 16 h; DNA damage induced by 5-fluorouridine. Potency, µM (doses to about 46.1 µM), for the others: at the highest dose activity change, negative = inhibition, actives largely listed as inhibitors. 330,000 compounds, 2.3% hits. AID 504467; also: potency is read from the fitted curve at half-maximal effect; nearly all actives have a fitted effect of over 55% in size
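HEK293T cells expressing luciferase-tagged ELG1 (2,000/well) received 5-Fluorouridine plus compound or DMSO for 16 hr at 37 °C. Luciferase was read by ONE-Glo luminescence after 30 min at room temperature.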
TDP1 cell CPT – DT40-hTDP1 cell growth loss with CPT; AID 686979; 420,000 compounds, 12% hits; Potency, µM (series often up to 46.2 µM), for the others: top-dose activity change, negative = growth inhibition, usual class: inhibitors; chicken DT40 Tdp1-/-;hTDP1 cells + 20 nM CPT, ATP luminescence, 48 h; also: potency is read from the fitted curve at half-maximal effect; nearly all actives have a fitted effect of over 55% in size
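Chicken DT40 Tdp1-/- cells stably complemented with human TDP1 were seeded at 400 cells/well in medium containing 20 nM camptothecin, exposed to pin-transferred compounds, and grown at 37 °C for at least 48 hr. Viability was read as ATP luminescence.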
IL-1B inflam inh – inflammasome signaling inhibition, IL-1 beta readout; 360,000 compounds, 4.7% hits; activity change, % at 57.5 µM; THP-1 LPS/ATP IL-1B secretion, AlphaLISA, 16 h; active compounds read low; in the data active = activity change below about -50%; inconclusive = mostly about -30% to -49%
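Secreted IL-1B measured by AlphaLISA bead assay after 16 h compound exposure of THP-1 cells; compounds (final up to 57.5 uM) added 1 h before LPS (250 ng/mL) and ATP (1.25 mM) stimulation; lower signal means less secretion.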
Active calls of the source: *; [ ] = dose if it differs, or a comment. Unless noted, calls follow the shape of the dose curve; as a rule, active = well fitted curve in the direction sought with a large enough effect; inconclusive = small, poorly fitted or top-dose-only effect, or another doubt; inactive = no such curve, though single readings can be large; an effect the other way counts as inactive or inconclusive. % is scaled to controls: 0 for no effect and ±100 for the full control effect.

What do the screens show for `CCn1c2ccccc2c2cc(NC(=O)CSc3nnc(-c4cccc(F)c4)o3)ccc21`?
Giardia killer: -1; TDP1 inh: 5%; DT40 TDP1 no CPT: 15µM*; ELG1 DNA repair: -9%; TDP1 cell CPT: 16µM*; IL-1B inflam inh: -6

How did Cc1ccccc1CN1CCN(C(=O)c2cc(-c3ccncc3)nc3ccccc23)CC1 do in these assays?
Giardia killer: -10; TDP1 inh: 8%; DT40 TDP1 no CPT: 12µM*; ELG1 DNA repair: 9%; TDP1 cell CPT: 21µM*; IL-1B inflam inh: 0

What do the screens show for `Cc1ccccc1-c1cnc(C(O)c2c(C)cccc2C)[nH]1` (stereo not given)?
DT40 TDP1 no CPT: -17%; TDP1 cell CPT: inconclusive; IL-1B inflam inh: -12

Results for COCCn1c(C(C)C)nc2sc3ccccc3c(=O)c2c1=O ?
Giardia killer: -6; TDP1 inh: 4%; DT40 TDP1 no CPT: -27%; ELG1 DNA repair: 0%; TDP1 cell CPT: -20%; IL-1B inflam inh: 20

Results for CCN1CCN(C2=C(NS(=O)(=O)c3ccc(Br)cc3)C(=O)c3ccccc3C2=O)CC1 ?
Giardia killer: 43; TDP1 inh: 9%; DT40 TDP1 no CPT: 23µM*; ELG1 DNA repair: -3%; TDP1 cell CPT: 21µM*; IL-1B inflam inh: 29

What do the screens show for `O=C(CSc1nnc(-c2ccncc2)n1-c1ccccc1)Nc1ccc(F)cc1`?
TDP1 inh: -1%; DT40 TDP1 no CPT: -10%; TDP1 cell CPT: 9%

Results for Cc1cc(Nc2cccc(F)c2)n2nc(-c3ccco3)nc2n1 ?
TDP1 inh: 1%; DT40 TDP1 no CPT: inconclusive; TDP1 cell CPT: 18µM*

How did Cc1ccccc1Oc1ccc2c(c1)[C@@H]1C[C@H](N(C)C(=O)c3ccco3)[C@H]([C@H](C)O)C(=O)N1CC2 do in these assays?
DT40 TDP1 no CPT: 18µM*; TDP1 cell CPT: inconclusive; IL-1B inflam inh: 0

Results for COc1ccccc1OCCCC(=O)NC(C)c1ccccc1 (stereo not given) ?
Giardia killer: -3; TDP1 inh: 7%; DT40 TDP1 no CPT: -21%; ELG1 DNA repair: 4%; TDP1 cell CPT: -14%; IL-1B inflam inh: -8

Results for CCc1ccc(C(O)c2ncc(-c3cccc(F)c3)[nH]2)cc1 (stereo not given) ?
DT40 TDP1 no CPT: inconclusive; TDP1 cell CPT: inconclusive; IL-1B inflam inh: -3

Results for COc1ccc(C2=C(C)C(=O)N(Cc3ccc(C(=O)Nc4ccc(F)cc4C)cc3)S2(=O)=O)cc1 ?
TDP1 inh: 5%; DT40 TDP1 no CPT: 3.7µM*; TDP1 cell CPT: 3.3µM*

How did CCOCCn1ccc2c(OCC(=O)Nc3cccc(F)c3)cccc2c1=O do in these assays?
TDP1 inh: 3%; DT40 TDP1 no CPT: inconclusive; TDP1 cell CPT: -29%

How did O=C(CN1CCN(c2ccccc2)CC1)N/N=C/c1cccc(F)c1 do in these assays?
Giardia killer: 3; TDP1 inh: 7%; DT40 TDP1 no CPT: -3%; ELG1 DNA repair: -2%; TDP1 cell CPT: -17%; IL-1B inflam inh: 9

What do the screens show for `CCN(CC)c1ccc(N=Cc2ccc(N(CC)CC)cc2O)cc1`?
Giardia killer: -7; TDP1 inh: 13%; DT40 TDP1 no CPT: inconclusive; ELG1 DNA repair: -19%; TDP1 cell CPT: inconclusive; IL-1B inflam inh: 29

What do the screens show for `Cc1c(C(=O)Nc2ccc(C(=O)Nc3ccccc3)cc2)cccc1[N+](=O)[O-]`?
Giardia killer: -11; TDP1 inh: 15%; DT40 TDP1 no CPT: -11%; ELG1 DNA repair: inconclusive; TDP1 cell CPT: -22%; IL-1B inflam inh: -14

How did COc1ccc(/C(N)=N/OC(=O)c2cccs2)cc1OC do in these assays?
Giardia killer: 12; TDP1 inh: 3%; DT40 TDP1 no CPT: inconclusive; ELG1 DNA repair: -8%; TDP1 cell CPT: 12µM*; IL-1B inflam inh: inconclusive

What do the screens show for `O=C(CSc1nc2ccsc2c(=O)n1-c1ccc(Cl)cc1)NCc1ccc(Cl)cc1`?
TDP1 inh: 0%; DT40 TDP1 no CPT: inconclusive; TDP1 cell CPT: inconclusive

How did CSc1nnc(C)c(=O)n1COC(=O)/C=C/c1ccccc1 do in these assays?
Giardia killer: -7; TDP1 inh: 2%; DT40 TDP1 no CPT: -26%; ELG1 DNA repair: -3%; TDP1 cell CPT: -22%; IL-1B inflam inh: inconclusive

How did COc1cc2c(cc1OC)C(c1ccc([N+](=O)[O-])cc1)NC(=O)C2 (stereo not given) do in these assays?
Giardia killer: 8; TDP1 inh: 3%; DT40 TDP1 no CPT: -19%; ELG1 DNA repair: 30%; TDP1 cell CPT: 4%; IL-1B inflam inh: -5

What do the screens show for `CCc1ccc(-c2nc(SCC(=O)NCC3CCCO3)c(-c3ccc(C)cc3)[nH]2)cc1` (stereo not given)?
TDP1 inh: 2%; DT40 TDP1 no CPT: inconclusive; TDP1 cell CPT: -16%

How did C=CCn1c(O)c(N=Nc2nc3ccccc3c(=O)n2-c2ccccc2)c2ccccc21 do in these assays?
Giardia killer: 3; TDP1 inh: 0%; DT40 TDP1 no CPT: 12µM*; ELG1 DNA repair: -28%; TDP1 cell CPT: -30%; IL-1B inflam inh: 24

What do the screens show for `CCOC(=O)CCN1C(=O)[C@H]2[C@H]3[C@H](O)[C@H](O)C/C(=N/NC(=O)OCc4ccccc4)[C@H]3CC[C@@H]2C1=O`?
TDP1 inh: 5%[21 µM]

Results for O=c1[nH]c(CN2CCN(S(=O)(=O)c3ccccc3C(F)(F)F)CC2)nc2sc3c(c12)CCCC3 ?
Giardia killer: -28; TDP1 inh: 0%; DT40 TDP1 no CPT: inconclusive; ELG1 DNA repair: 16µM*; TDP1 cell CPT: inconclusive; IL-1B inflam inh: -28

Results for Cc1cccc2sc(NC(=O)c3ccc(OCC4CCCO4)cc3)nc12 (stereo not given) ?
Giardia killer: 0; TDP1 inh: 5%; DT40 TDP1 no CPT: inconclusive; ELG1 DNA repair: 6%; TDP1 cell CPT: -92%; IL-1B inflam inh: 7

What do the screens show for `Cc1cccc(C)c1C(O)c1ncc(-c2cccc3ccccc23)[nH]1` (stereo not given)?
DT40 TDP1 no CPT: 16µM*; TDP1 cell CPT: 21µM*; IL-1B inflam inh: -11

Results for COc1ccc(CCNC(=O)c2cnn(-c3cccc(C)c3)c2C2CCN(C(=O)OC(C)(C)C)CC2)cc1OC ?
TDP1 inh: -8%; DT40 TDP1 no CPT: 15µM*; TDP1 cell CPT: inconclusive

Bioassay records as filed in PubChem BioAssay.
